Measurements from the supplement of paper PMC10849652.
Targets with a hit are over-represented here; the source holds about 7,900 in all. About 0.6% of all pairs of compound and target were hits. Unmarked numbers belong to inactive results.

Tests used:
Assay in all cases: log2 fold change, soluble protein after heating vs DMSO (PISA); higher = thermal stabilisation; K562 cells, 10 uM, 30 min; active = over 0.2 and 3.5 SD of the protein, either way, in both replicates (recomputed)
sotrastaurin = compound: CN1CCN(c2nc(C3=C(c4c[nH]c5ccccc45)C(=O)NC3=O)c3ccccc3n2)CC1 [sotrastaurin]
Procedure, shortened: (§1)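 Values are thermal stability changes relative to control samples and are taken from duplicates. They are stated as log2 fold changes. Before quantification by TMTpro 16plex LC-MS/MS with equalised channel sums, K562 cells at 2×10^6 cells/mL were treated with 10 μM compound for 30 min, heated in aliquots for 3 min across 48°C-58°C, pooled, extracted in PBS with 0.5% NP-40 at 4°C, and centrifuged at 21,000xg for 90 min to give the soluble supernatant.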

[1] = compound: CNC(=O)C1=CC=CC=C1NC2=NC(=NC=C2Cl)NC3=C(C=C(C=C3)N4CCOCC4)OC
Procedure, shortened: as §1

defactinib = compound: CNC(=O)c1ccc(Nc2ncc(C(F)(F)F)c(NCc3nccnc3N(C)S(C)(=O)=O)n2)cc1 [defactinib]
Procedure, shortened: as §1

rucaparib = compound: CNCc1ccc(-c2[nH]c3cc(F)cc4c3c2CCNC4=O)cc1 [rucaparib]
Procedure, shortened: as §1

encorafenib = compound: COC(=O)N[C@@H](C)CNc1nccc(-c2cn(C(C)C)nc2-c2cc(Cl)cc(NS(C)(=O)=O)c2F)n1 [encorafenib]
Procedure, shortened: as §1

[2] = compound: COC(=O)[C@H](CCSC)NC(=O)C1=C(C=C(C=C1)NC[C@H](CS)N)C2=CC=CC=C2
Procedure, shortened: as §1

[3] = compound: COC1=CC=C(C=C1)CN2C=CC3=C2C=C(C=C3)C(=O)NO
Procedure, shortened: as §1

filanesib = compound: CON(C)C(=O)N1N=C(c2cc(F)ccc2F)S[C@@]1(CCCN)c1ccccc1 [filanesib]
Procedure, shortened: as §1

idasanutlin = compound: COc1cc(C(=O)O)ccc1NC(=O)[C@@H]1N[C@@H](CC(C)(C)C)[C@](C#N)(c2ccc(Cl)cc2F)[C@H]1c1cccc(Cl)c1F [idasanutlin]
Procedure, shortened: as §1

alisertib = compound: COc1cc(Nc2ncc3c(n2)-c2ccc(Cl)cc2C(c2c(F)cccc2OC)=NC3)ccc1C(=O)O [alisertib]
Procedure, shortened: as §1

[4] = compound: COc1cc2nc(-c3cc(F)ccc3O)nc(N[C@@H]3CNC[C@H]3C(C)(C)O)c2cc1OC
Procedure, shortened: as §1

gefitinib = compound: COc1cc2ncnc(Nc3ccc(F)c(Cl)c3)c2cc1OCCCN1CCOCC1 [gefitinib]
Procedure, shortened: as §1

[5] = compound: COc1cccc2cc(-c3nc([C@H]4CC[C@H](C(=O)O)CC4)n4ncnc(N)c34)[nH]c12
Procedure, shortened: as §1

lapatinib = compound: CS(=O)(=O)CCNCc1ccc(-c2ccc3ncnc(Nc4ccc(OCc5cccc(F)c5)c(Cl)c4)c3c2)o1 [lapatinib]
Procedure, shortened: as §1

pictilisib = compound: CS(=O)(=O)N1CCN(Cc2cc3nc(-c4cccc5[nH]ncc45)nc(N4CCOCC4)c3s2)CC1 [pictilisib]
Procedure, shortened: as §1

alvocidib = compound: CN1CC[C@H](c2c(O)cc(O)c3c(=O)cc(-c4ccccc4Cl)oc23)[C@H](O)C1 [alvocidib]
Procedure, shortened: as §1

zotarolimus = compound: CO[C@H]1C[C@@H]2CC[C@@H](C)[C@@](O)(O2)C(=O)C(=O)N2CCCC[C@H]2C(=O)O[C@H]([C@H](C)C[C@@H]2CC[C@H](n3cnnn3)[C@H](OC)C2)CC(=O)[C@H](C)/C=C(\C)[C@@H](O)[C@@H](OC)C(=O)[C@H](C)C[C@H](C)/C=C/C=C/C=C/1C [zotarolimus]
Procedure, shortened: as §1

Tubastatin A = compound: CN1CCc2c(c3ccccc3n2Cc2ccc(C(=O)NO)cc2)C1 [Tubastatin A]
Procedure, shortened: as §1

saracatinib = compound: CN1CCN(CCOc2cc(OC3CCOCC3)c3c(Nc4c(Cl)ccc5c4OCO5)ncnc3c2)CC1 [saracatinib]
Procedure, shortened: as §1

[6] = compound: CNc1nc(-c2ccc3c(N)n[nH]c3c2)cc(N2C[C@@H](C(=O)NC3CCCCC3)CC[C@H]2C)n1
Procedure, shortened: as §1

Sequence of UniProt Q9UQB8 (Q9UQB8 whole entry, looked up): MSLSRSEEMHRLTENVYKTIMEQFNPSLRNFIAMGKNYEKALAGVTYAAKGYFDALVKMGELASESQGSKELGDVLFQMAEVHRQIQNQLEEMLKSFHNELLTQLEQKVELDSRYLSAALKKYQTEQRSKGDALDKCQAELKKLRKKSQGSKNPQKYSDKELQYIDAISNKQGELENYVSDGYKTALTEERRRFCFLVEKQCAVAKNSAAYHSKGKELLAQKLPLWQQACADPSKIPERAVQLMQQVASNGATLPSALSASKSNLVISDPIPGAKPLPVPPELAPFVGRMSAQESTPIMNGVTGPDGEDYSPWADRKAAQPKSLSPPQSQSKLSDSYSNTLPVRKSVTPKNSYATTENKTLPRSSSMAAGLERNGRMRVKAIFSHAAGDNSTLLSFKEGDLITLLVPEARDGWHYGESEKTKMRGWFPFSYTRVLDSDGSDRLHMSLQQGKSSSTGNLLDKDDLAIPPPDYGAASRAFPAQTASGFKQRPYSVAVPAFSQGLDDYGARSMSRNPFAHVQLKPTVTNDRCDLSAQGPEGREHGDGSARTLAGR
Sequence of UniProt Q7Z591 (Q7Z591 whole entry, looked up): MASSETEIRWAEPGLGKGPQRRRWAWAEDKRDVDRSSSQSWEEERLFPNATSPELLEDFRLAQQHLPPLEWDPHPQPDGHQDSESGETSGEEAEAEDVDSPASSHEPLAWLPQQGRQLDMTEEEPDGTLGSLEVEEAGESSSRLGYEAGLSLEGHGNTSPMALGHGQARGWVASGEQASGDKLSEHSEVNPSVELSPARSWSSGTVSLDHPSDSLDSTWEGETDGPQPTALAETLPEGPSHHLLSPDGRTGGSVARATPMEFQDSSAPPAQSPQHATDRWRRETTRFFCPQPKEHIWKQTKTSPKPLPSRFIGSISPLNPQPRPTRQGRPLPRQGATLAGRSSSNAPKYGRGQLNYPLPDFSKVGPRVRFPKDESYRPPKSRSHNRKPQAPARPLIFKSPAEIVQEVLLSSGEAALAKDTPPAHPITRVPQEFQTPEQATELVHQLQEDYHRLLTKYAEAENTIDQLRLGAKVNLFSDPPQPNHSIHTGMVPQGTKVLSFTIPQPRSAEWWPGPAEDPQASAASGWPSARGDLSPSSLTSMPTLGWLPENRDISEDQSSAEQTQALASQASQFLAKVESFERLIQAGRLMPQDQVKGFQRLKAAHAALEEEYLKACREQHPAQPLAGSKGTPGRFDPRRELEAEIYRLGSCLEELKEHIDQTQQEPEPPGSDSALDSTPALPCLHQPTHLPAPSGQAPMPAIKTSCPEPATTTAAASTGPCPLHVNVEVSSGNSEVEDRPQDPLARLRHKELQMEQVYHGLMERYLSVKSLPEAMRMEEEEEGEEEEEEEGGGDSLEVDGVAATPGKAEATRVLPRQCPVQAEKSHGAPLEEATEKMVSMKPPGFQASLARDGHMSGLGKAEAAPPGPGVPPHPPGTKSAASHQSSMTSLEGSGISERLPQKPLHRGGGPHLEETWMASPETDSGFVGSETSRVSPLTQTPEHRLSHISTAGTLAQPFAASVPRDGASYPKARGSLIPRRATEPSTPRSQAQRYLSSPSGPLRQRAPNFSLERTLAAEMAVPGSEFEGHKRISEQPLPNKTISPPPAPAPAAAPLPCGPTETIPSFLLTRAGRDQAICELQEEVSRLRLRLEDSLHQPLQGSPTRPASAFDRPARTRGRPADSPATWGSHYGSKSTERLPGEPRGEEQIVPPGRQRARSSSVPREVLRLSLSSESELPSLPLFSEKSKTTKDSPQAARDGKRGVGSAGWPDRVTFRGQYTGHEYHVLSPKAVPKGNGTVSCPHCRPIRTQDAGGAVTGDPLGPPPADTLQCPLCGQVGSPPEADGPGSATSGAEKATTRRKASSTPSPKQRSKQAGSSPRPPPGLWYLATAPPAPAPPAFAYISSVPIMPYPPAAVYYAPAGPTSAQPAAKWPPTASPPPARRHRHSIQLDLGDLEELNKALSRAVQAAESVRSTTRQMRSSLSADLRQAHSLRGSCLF
Sequence of UniProt P55008 (P55008 whole entry, looked up): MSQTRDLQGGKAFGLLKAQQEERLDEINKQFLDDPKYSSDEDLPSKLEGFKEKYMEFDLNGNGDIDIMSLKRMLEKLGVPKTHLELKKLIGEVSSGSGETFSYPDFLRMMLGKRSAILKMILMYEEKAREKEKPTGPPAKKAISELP
Sequence of UniProt P54252 (P54252 whole entry, looked up): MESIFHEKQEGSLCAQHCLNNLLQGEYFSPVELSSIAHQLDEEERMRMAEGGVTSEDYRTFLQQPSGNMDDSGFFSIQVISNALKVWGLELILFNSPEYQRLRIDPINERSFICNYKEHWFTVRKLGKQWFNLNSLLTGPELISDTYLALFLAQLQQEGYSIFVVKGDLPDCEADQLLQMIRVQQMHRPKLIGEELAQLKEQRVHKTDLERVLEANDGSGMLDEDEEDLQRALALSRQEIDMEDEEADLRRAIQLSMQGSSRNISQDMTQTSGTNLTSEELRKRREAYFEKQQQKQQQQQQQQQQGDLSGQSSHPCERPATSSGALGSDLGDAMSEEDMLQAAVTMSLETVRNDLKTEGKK
Sequence of UniProt O15254 (O15254 whole entry, looked up): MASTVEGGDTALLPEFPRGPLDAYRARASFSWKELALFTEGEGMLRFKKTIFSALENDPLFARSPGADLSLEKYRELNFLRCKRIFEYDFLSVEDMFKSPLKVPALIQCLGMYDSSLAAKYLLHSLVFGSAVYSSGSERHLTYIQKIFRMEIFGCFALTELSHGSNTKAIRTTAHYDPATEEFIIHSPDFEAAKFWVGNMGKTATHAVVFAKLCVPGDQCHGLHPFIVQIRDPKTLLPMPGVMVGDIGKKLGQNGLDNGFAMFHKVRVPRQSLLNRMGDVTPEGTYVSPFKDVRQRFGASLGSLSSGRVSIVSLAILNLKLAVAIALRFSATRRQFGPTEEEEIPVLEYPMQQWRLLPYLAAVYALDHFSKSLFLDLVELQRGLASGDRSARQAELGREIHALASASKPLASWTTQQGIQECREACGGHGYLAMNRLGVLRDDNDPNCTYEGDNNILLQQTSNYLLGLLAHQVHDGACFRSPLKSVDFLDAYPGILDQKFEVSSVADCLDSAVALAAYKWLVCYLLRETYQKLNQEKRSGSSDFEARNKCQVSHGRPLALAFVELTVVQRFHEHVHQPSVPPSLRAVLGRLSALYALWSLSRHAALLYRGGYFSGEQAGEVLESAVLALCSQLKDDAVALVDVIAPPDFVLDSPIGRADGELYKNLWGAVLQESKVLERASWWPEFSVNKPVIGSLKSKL
Sequence of UniProt Q04771 (Q04771 whole entry, looked up): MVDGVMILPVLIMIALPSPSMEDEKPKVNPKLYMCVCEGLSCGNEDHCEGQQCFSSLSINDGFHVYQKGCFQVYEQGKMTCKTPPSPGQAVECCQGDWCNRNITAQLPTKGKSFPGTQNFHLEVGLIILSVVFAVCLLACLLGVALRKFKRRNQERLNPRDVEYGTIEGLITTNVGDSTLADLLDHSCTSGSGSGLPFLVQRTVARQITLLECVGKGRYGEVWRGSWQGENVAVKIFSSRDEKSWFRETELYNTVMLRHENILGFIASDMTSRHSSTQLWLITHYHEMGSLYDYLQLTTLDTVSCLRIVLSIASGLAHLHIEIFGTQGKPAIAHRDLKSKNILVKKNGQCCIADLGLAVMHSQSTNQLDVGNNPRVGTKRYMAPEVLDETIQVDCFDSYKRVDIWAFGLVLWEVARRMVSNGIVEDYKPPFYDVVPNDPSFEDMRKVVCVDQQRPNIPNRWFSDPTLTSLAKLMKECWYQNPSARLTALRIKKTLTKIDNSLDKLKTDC
Sequence of UniProt Q9HC16 (Q9HC16 whole entry, looked up): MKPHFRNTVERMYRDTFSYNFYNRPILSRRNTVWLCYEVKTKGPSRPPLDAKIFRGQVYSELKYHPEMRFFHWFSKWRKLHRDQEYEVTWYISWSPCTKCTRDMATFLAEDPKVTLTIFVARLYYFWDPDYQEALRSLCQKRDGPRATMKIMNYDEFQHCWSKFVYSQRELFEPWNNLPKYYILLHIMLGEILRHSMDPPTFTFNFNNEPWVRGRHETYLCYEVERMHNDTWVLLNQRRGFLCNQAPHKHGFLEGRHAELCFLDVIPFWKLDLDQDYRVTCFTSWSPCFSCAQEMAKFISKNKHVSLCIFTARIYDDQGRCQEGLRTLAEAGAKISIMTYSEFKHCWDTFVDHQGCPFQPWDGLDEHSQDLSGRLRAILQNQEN
Sequence of UniProt Q9BUT1 (Q9BUT1 whole entry, looked up): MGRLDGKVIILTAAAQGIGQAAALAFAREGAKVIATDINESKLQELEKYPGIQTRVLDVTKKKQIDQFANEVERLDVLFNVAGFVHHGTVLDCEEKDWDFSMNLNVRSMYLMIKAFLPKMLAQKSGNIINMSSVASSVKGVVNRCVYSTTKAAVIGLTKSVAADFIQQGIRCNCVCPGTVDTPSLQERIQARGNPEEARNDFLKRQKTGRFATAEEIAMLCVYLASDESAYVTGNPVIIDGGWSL
Sequence of UniProt P40617 (P40617 whole entry, looked up): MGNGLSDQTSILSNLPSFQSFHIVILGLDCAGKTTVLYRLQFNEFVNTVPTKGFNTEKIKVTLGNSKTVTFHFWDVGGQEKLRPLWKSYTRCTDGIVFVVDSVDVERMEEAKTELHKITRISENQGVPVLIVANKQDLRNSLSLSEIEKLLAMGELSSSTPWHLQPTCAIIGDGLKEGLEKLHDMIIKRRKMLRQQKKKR
Sequence of UniProt P17707 (P17707 whole entry, looked up): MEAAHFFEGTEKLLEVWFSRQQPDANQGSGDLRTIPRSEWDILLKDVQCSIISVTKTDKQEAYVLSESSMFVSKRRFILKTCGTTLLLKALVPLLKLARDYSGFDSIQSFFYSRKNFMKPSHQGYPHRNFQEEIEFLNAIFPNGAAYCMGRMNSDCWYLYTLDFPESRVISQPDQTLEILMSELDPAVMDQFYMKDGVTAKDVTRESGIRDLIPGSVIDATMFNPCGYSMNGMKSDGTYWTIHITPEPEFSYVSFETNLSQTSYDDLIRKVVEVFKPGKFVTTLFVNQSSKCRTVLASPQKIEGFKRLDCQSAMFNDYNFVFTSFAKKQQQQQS

Target	log2 fold change (sotrastaurin)	log2 fold change [1]	log2 fold change (defactinib)	log2 fold change (rucaparib)	log2 fold change (encorafenib)	log2 fold change [2]	log2 fold change [3]	log2 fold change (filanesib)	log2 fold change (idasanutlin)	log2 fold change (alisertib)	log2 fold change [4]	log2 fold change (gefitinib)	log2 fold change [5]	log2 fold change (lapatinib)	log2 fold change (pictilisib)	log2 fold change (alvocidib)	log2 fold change (zotarolimus)	log2 fold change (Tubastatin A)	log2 fold change (saracatinib)	log2 fold change [6]
ASB6 (UniProt Q9NWX5)	-0.029	-0.078	-0.033	0.124	-0.094	0.031	0.298	0.008	-0.029	-0.214	-0.083	-0.034	0	-0.055	0.157					
AKNA (UniProt Q7Z591)	-0.017	-0.074						0.04			0.205			-0.059		-0.066	0.01			
BRAF, A0A2R8Y8E0		0.143					-0.008		0.221	-0.054		-0.027	-0.326					-0.084		
AP2S1 (UniProt M0QZ21)																		0.335		
ATXN7L3 isoform 2 (UniProt Q14CW9)	0.098	-0.038		0.669 (active)	0		-0.158	-0.02	0.193	-0.191		0.052	0.035							
ANGEL1 (UniProt Q9UNK9)			-0.076			0.095	0.024											0.089		
APOBEC3G (UniProt Q9HC16)	0.023	-0.093	-0.097	0.152	-0.263	0.038	-0.012	0.066	0.039	-0.092	0.047	-0.074	-0.053	0.046				-0.045	0.046	-0.121
ACSL6 isoform 1 (UniProt Q9UKU0)	0.177	-0.048	0.155			0.021		-0.054		-0.013		0.103	0.123		0.051			-0.076	-0.041	-0.007
ABHD11 (UniProt Q8NFV4)		0.05	-0.114	0.02	0.004	-0.095	-0.076		-0.058	-0.002	0.061	-0.013	0.076	-0.037	0.024	-0.066	0.049	0.096	-0.022	-0.102
BDH2 (UniProt Q9BUT1)	0	-0.061	-0.021			-0.039	0.022	-0.007	-0.039	0.071	0.065		-0.001	0.012	0.007	-0.177	0.098		-0.088	0.015
AMD1 (UniProt P17707)	-0.017	0.02	0.082	-0.08	0.023	0.042	-0.009	-0.128	-0.193	-0.023	0.024	0.041	0.058	-0.034	0.043			0.014		
ADD2 isoform 9 (UniProt P35612)	-0.122							0.043		-0.072	-0.053		0.282	0.04						
AUH (UniProt Q13825)		0.003	-0.055	0.065	-0.005	0.006	-0.107		-0.074	0.175	-0.036		0.034	0.056	-0.071	0.016	0.009	0.152	0.184	-0.062
ATF1 (UniProt P18846)	-0.098	-0.052	0.045	-0.128	-0.07	0.024		0.097	-0.082	-0.101	-0.071	0.052	0.006	-0.011	-0.039	0.081	-0.51 (active)	-0.068		
ACTR3B (UniProt Q9P1U1)		-0.004	0.037			-0.01	0.407 (active)				0.022	-0.213		-0.056	-0.021			-0.01		
ADD1 isoform 4 (UniProt P35611)							-0.054								-0.068	0.087	-0.065			
ATXN3 isoform 1 (UniProt P54252)		-0.03	-0.119	-0.015	0.085	0.018	0.023		-0.114	-0.004	0.106	-0.192	0.297	-0.031	-0.036	-0.109	-0.051	0.138		
ACOX3 (UniProt O15254)	-0.039	-0.034	-0.063	-0.313	-0.036	0.046	0.138	0.042	0.074	0.555	-0.106	0.116	0.144	0.41		-0.097	-0.037	-0.465 (active)		
ARMC8 isoform 6 (UniProt Q8IUR7)		-0.088	-0.114			0.108			0.072			0.072								
ARHGAP25 isoform 4 (UniProt P42331)		-0.023	0.02	0.168	0.212	-0.212			-0.123	-0.068		0.08	-0.11		0.085	-0.128	-0.077	0.079	0.249	0.131
AIF1 (UniProt P55008)	0.025	0.15	0.032			-0.046		0.038	0.052		0.083			0.053						
BSCL2 isoform 4 (UniProt Q96G97)		-0.025	-0.113			-0.071			-0.132	-0.037	-0.248	0.021	0.069	0.048	0.126	-0.164	0.076	0.03	-0.019	-0.122
AARSD1 (UniProt Q9BTE6)		0.08		0.014	-0.042		-0.659		-0.071	0.08	0.036	0.157	-0.016	0.069		-0.15	0.055		0.008	0.165
ACVR1 (UniProt Q04771)	-0.081	0	-0.095	0.029	0.122	-0.156		-0.022	-0.156	-0.096	0.133		-0.13	-0.004	0.248	0.047	-0.371	-0.042		-0.106
AZI2 (UniProt Q9H6S1)	-0.046	0.453 (active)	0.018	-0.12	0.012	-0.093		0.006				0.227						-0.078		
BAP18 isoform 3 (UniProt Q8IXM2)		-0.129								-0.033			0.12		-0.093			0.301		
ARL4A (UniProt P40617)									0.056	0.042			0.094							
BAIAP2 isoform 4 (UniProt Q9UQB8)	0.147							0.302								-0.034	-0.184	0.288		
